Laboratory results: PubChem BioAssay AID1159580 (chemical genetic matrix, 2015)
The campaign covered roughly 5,500 compounds. About 2,000 (36%) were called active. Roughly 18% stayed inconclusive and do not appear here. Rule as the data show it: active = normalized growth mostly below about 0.91 (no sharp cut-off); inconclusive = no clear call, values can overlap the other calls; inactive = mostly above about 0.92. Some of the results follow.

Assay: chemical genetic growth profiling, strain panel (AID 1159580);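 also: tested at 20 µM; growth read once vehicle control cultures reached saturation at 30 °C; 1 = growth at the plate median or of vehicle wells; lower values mean less growth of the strain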
Conditions: growth OD

Measured: normalized growth

CCN(CC)CCNc1ccc(CO)c2sc3ccccc3c(=O)c12
inactive: S. cerevisiae deletion strains, locus YJR075W, strain HOC1, hits give low values 0.979 | S. cerevisiae deletion strains, locus YKL009W, strain mrt4, hits give low values 0.993 | S. cerevisiae deletion strains, locus YKL068W, hits give low values 1 | S. cerevisiae deletion strains, locus YKL085W, strain MDH1 (second series), hits give low values 0.996 | S. cerevisiae deletion strains, locus YKL085W, strain MDH1, hits give low values 0.996 | S. cerevisiae deletion strains, locus YKL160W, strain elf1, hits give low values 1.01 | S. cerevisiae deletion strains, locus YKL190W, strain CNB1, hits give low values 1 | S. cerevisiae deletion strains, locus YKR001C, strain vps1, hits give low values 1 | S. cerevisiae deletion strains, locus YKR026C, strain gcn3, hits give low values 1.02 | S. cerevisiae deletion strains, locus YKR091W, strain srl3, hits give low values 1.01 | S. cerevisiae deletion strains, locus YLL001W, strain dnm1, hits give low values 1.01 | S. cerevisiae deletion strains, locus YLL026W, hits give low values 1.01 | S. cerevisiae deletion strains, locus YLL041C, strain sdh2, hits give low values 0.991 | S. cerevisiae deletion strains, locus YLR027C, strain aat2, hits give low values 1.01 | S. cerevisiae deletion strains, locus YLR039C, strain RIC1, hits give low values 1.01 | S. cerevisiae deletion strains, locus YLR058C, strain SHM2, hits give low values 0.998 | S. cerevisiae deletion strains, locus YLR102C, strain apc9, hits give low values 1.02 | S. cerevisiae deletion strains, locus YLR113W, strain HOG1, hits give low values 1.05 | S. cerevisiae deletion strains, locus YLR221C, strain rsa3, hits give low values 1.01 | S. cerevisiae deletion strains, locus YLR258W, strain gsy2, hits give low values 1.01 | S. cerevisiae deletion strains, locus YLR262C, strain YPT6 (second series), hits give low values 1 | S. cerevisiae deletion strains, locus YLR262C, strain YPT6, hits give low values 1.01 | S. cerevisiae deletion strains, locus YLR268W, strain sec22, hits give low values 0.947 | S. cerevisiae deletion strains, locus YLR320W, strain mms22, hits give low values 1.01 | S. cerevisiae deletion strains, locus YLR330W, strain CHS5, hits give low values 1.01 | S. cerevisiae deletion strains, locus YLR342W, strain FKS1 (second series), hits give low values 0.938 | S. cerevisiae deletion strains, locus YLR342W, strain FKS1, hits give low values 1 | S. cerevisiae deletion strains, locus YLR357W, strain rsc2, hits give low values 1.04 | S. cerevisiae deletion strains, locus YLR370C, strain arc18, hits give low values 1.01 | S. cerevisiae deletion strains, locus YLR371W, strain rom2, hits give low values 1.01 | S. cerevisiae deletion strains, locus YLR384C, strain iki3, hits give low values 1.01 | S. cerevisiae deletion strains, locus YLR418C, strain cdc73, hits give low values 0.919 | S. cerevisiae deletion strains, locus YML016C, strain PPZ1, hits give low values 0.996 | S. cerevisiae deletion strains, locus YML032C, strain rad52, hits give low values 0.948 | S. cerevisiae deletion strains, locus YML120C, strain ndi1, hits give low values 1.02 | S. cerevisiae deletion strains, locus YML124C, strain tub3, hits give low values 1.01 | S. cerevisiae deletion strains, locus YMR058W, strain fet3, hits give low values 0.998 | S. cerevisiae deletion strains, locus YMR078C, strain ctf18, hits give low values 1.01 | S. cerevisiae deletion strains, locus YMR125W, strain sto1, hits give low values 1 | S. cerevisiae deletion strains, locus YMR129W, hits give low values 1 | S. cerevisiae deletion strains, locus YMR205C, strain PFK2, hits give low values 0.997 | S. cerevisiae deletion strains, locus YMR223W, strain ubp8, hits give low values 0.994 | S. cerevisiae deletion strains, locus YMR231W, strain pep5, hits give low values 1.01 | S. cerevisiae deletion strains, locus YMR263W, strain SAP30, hits give low values 0.985 | S. cerevisiae deletion strains, locus YMR307W, strain GAS1, hits give low values 1.01 | S. cerevisiae deletion strains, locus YNL067W, strain RPL9B, hits give low values 0.973 | S. cerevisiae deletion strains, locus YNL071W, strain lat1, hits give low values 1.01 | S. cerevisiae deletion strains, locus YNL128W, strain TEP1, hits give low values 0.992 | S. cerevisiae deletion strains, locus YNL153C, strain GIM3, hits give low values 0.962 | S. cerevisiae deletion strains, locus YNL183C, strain NPR1, hits give low values 0.952 | S. cerevisiae deletion strains, locus YNL209W, strain ssb2, hits give low values 1.02 | S. cerevisiae deletion strains, locus YNL233W, strain BNI4, hits give low values 0.955 | S. cerevisiae deletion strains, locus YNL248C, strain rpa49, hits give low values 1 | S. cerevisiae deletion strains, locus YNL250W, strain rad50, hits give low values 1 | S. cerevisiae deletion strains, locus YNL271C, strain bni1, hits give low values 1.01 | S. cerevisiae deletion strains, locus YNL298W, strain CLA4, hits give low values 1.01 | S. cerevisiae deletion strains, locus YNL307C, strain MCK1, hits give low values 0.962 | S. cerevisiae deletion strains, locus YNL322C, strain KRE1 (second series), hits give low values 1.01 | S. cerevisiae deletion strains, locus YNL322C, strain KRE1, hits give low values 1.01 | S. cerevisiae deletion strains, locus YNR049C, strain mso1, hits give low values 1.01 | S. cerevisiae deletion strains, locus YNR052C, strain pop2, hits give low values 1.01 | S. cerevisiae deletion strains, locus YOL006C, strain TOP1, hits give low values 0.883 | S. cerevisiae deletion strains, locus YOL012C, strain htz1 0.879 | S. cerevisiae deletion strains, locus YOL147C, strain pex11, hits give low values 1.02 | S. cerevisiae deletion strains, locus YOR001W, strain rrp6, hits give low values 1 | S. cerevisiae deletion strains, locus YOR061W, strain CKA2, hits give low values 1 | S. cerevisiae deletion strains, locus YOR069W, strain VPS5, hits give low values 0.993 | S. cerevisiae deletion strains, locus YOR070C, strain gyp1, hits give low values 1 | S. cerevisiae deletion strains, locus YOR080W, strain dia2, hits give low values 1.01 | S. cerevisiae deletion strains, locus YOR083W, strain WHI5, hits give low values 1 | S. cerevisiae deletion strains, locus YOR106W, strain vam3, hits give low values 1.02 | S. cerevisiae deletion strains, locus YOR136W, strain idh2, hits give low values 1.01 | S. cerevisiae deletion strains, locus YOR144C, strain elg1, hits give low values 1 | S. cerevisiae deletion strains, locus YOR184W, strain ser1, hits give low values 0.995 | S. cerevisiae deletion strains, locus YOR231W, strain MKK1, hits give low values 1.04 | S. cerevisiae deletion strains, locus YOR265W, strain rbl2, hits give low values 1 | S. cerevisiae deletion strains, locus YOR270C, strain vph1, hits give low values 0.976 | S. cerevisiae deletion strains, locus YOR290C, strain snf2, hits give low values 1.01 | S. cerevisiae deletion strains, locus YOR316C, strain cot1, hits give low values 1.01 | S. cerevisiae deletion strains, locus YPL051W, strain arl3, hits give low values 0.997 | S. cerevisiae deletion strains, locus YPL055C, strain LGE1, hits give low values 0.954 | S. cerevisiae deletion strains, locus YPL078C, strain atp4, hits give low values 1.01 | S. cerevisiae deletion strains, locus YPL106C, strain sse1, hits give low values 1.02 | S. cerevisiae deletion strains, locus YPL240C, strain hsp82, hits give low values 1.01 | S. cerevisiae deletion strains, locus YPL241C, strain CIN2, hits give low values 1.02 | S. cerevisiae deletion strains, locus YPL256C, strain CLN2, hits give low values 1.01 | S. cerevisiae deletion strains, locus YPR119W, strain clb2, hits give low values 1.02 | S. cerevisiae deletion strains, locus YPR141C, strain kar3, hits give low values 1.02 | S. cerevisiae deletion strains, locus YPR163C, strain tif3, hits give low values 0.996 | S. cerevisiae deletion strains, locus YPR167C, strain met16, hits give low values 1.01 | S. cerevisiae deletion strains, strain wtn01, hits give low values 0.988 | S. cerevisiae strains, strain wild type, hits give low values 1.01
